Assay outcomes as filed in PubChem BioAssay.
A selection: hits, their analogues and other compounds. The true share with any hit is near 10%.
RORgamma inh – inhibitors of mouse ROR gamma transcriptional activity; AID 2551; Potency, µM (titrated, usually from 53.6 µM), usual class: inhibitors; 310,000 compounds, 5.4% hits; P51450; Drosophila S2 Gal4-RORgamma UAS-luciferase reporter, 20 h; also: nearly all actives have a fitted effect of over 60% in size
Target sequence (P51450 whole entry, looked up, the tested form may be a part): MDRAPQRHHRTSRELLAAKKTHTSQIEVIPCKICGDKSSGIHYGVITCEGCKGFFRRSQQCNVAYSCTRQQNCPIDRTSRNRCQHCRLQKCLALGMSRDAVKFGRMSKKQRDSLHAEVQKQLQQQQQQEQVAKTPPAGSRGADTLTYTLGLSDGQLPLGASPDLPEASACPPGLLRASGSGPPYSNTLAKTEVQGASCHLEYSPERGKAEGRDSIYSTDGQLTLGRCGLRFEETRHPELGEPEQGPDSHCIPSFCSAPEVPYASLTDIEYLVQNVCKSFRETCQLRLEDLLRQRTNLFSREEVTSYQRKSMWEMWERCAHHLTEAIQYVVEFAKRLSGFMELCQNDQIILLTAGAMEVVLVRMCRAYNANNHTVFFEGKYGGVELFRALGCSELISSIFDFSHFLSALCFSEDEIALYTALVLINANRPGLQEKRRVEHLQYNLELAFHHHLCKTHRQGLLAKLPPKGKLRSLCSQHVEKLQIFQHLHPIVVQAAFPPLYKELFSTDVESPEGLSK
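Using a luciferase readout, inhibitors were identified by reduced reporter activity in Drosophila cells coexpressing a copper-inducible Gal4–ROR gamma fusion and UAS-driven Photinus luciferase, incubated 20 hr after 700 uM copper sulfate.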
MCF10A rerep – induces DNA re-replication in MCF 10a normal breast cells | MCF 10A DNA re-replication, Hoechst nuclear intensity, 48 h | Potency, µM (titrated, usually from 46.1 µM), actives largely listed as activators | 350,000 compounds, 2.9% hits; also: nearly all actives have a fitted effect of over 50% in size
VP16 counter – Gal4-VP16 reporter inhibition counter-screen | Drosophila S2 Gal4-VP16 UAS-luciferase, luminescence, 20 h | Potency, µM (highest dose often 53.6 µM), hits mostly inhibitors | 310,000 compounds, 3.5% hits | AID 2546;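 also: Gal4-VP16 expression switched on by copper sulfate through the metallothionein promoter; nearly all actives have a fitted effect of over 50% in size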
SW480 rereplic – inducers of DNA re-replication in SW480 colon cancer cells | Potency, µM (top dose mostly 46.1 µM), usual class: activators | 340,000 compounds, 1.8% hits | SW480 DNA re-replication, Hoechst DNA content imaging, 48 h; also: nearly all actives have a fitted effect of over 55% in size
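Hoechst fluorescence of nuclei (405 nm excitation, 500-530 nm emission) measured by plate-scanning imager after 48 hr compound exposure at 37 C; re-replication scored as increased number of nuclei with elevated intensity.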
ELG1 DNA repair – ELG1-dependent DNA repair inhibition; HEK293T ELG1-luciferase reporter, luminescence, 16 h; DNA damage induced by 5-fluorouridine; Potency, µM (top dose mostly 46.1 µM), most hits filed as inhibitors; 330,000 compounds, 2.3% hits; AID 504467; also: nearly all actives have a fitted effect of over 55% in size
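5-Fluorouridine DNA damage + compound/DMSO, 2,000 cells/well, 16 h, 37 °C/5% CO2. ONE-Glo, 30 min RT, luminescence. Readout = decrease in reporter signal.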
Each line names hits and unclear results; the compound was inactive in the other large screens. Calls follow the shape of the dose curve; as a rule, active = well fitted curve in the direction sought with a large enough effect; inconclusive = small, poorly fitted or top-dose-only effect, or another doubt; inactive = no such curve, though single readings can be large; an effect the other way counts as inactive or inconclusive.

CCOC(=O)C1=Nc2ccccc2C1=[N+]=[N-]	MCF10A rerep 2.6µM, SW480 rereplic inconclusive, ELG1 DNA repair inconclusive
CCOCCCNC(=O)c1cn(C)c2ccc(S(=O)(=O)N3CCCCC3)cc2c1=O	none
COc1cc(/C=C2\SC(=S)N(NC(=O)c3ccc(O)c(OC)c3)C2=O)ccc1O	RORgamma inh 7.1µM, VP16 counter inconclusive, ELG1 DNA repair inconclusive
CC(/C=C/c1ccc(N(C)C)cc1)=N\N=C(/N)SC1CC(=O)N(c2ccc(C(=O)O)cc2)C1=O (centres undefined)	RORgamma inh 0.794µM, VP16 counter 2.24µM, ELG1 DNA repair inconclusive
COCCN1C(=O)C(=O)/C(=C(/O)c2ccc(S(=O)(=O)N3CCOCC3)cc2)C1c1cccc(Cl)c1 (centres undefined)	none
COc1ccccc1N1CCN(S(=O)(=O)c2c[nH]c(=O)[nH]c2=O)CC1	none (no result: RORgamma inh, VP16 counter)
Cc1ccccc1NC(=O)c1nc(S(C)(=O)=O)ncc1Cl	RORgamma inh 6.3µM, MCF10A rerep inconclusive, VP16 counter 3.2µM, SW480 rereplic inconclusive, ELG1 DNA repair inconclusive
NC(=S)N/N=C/c1ccc(-c2cc(Cl)cc(Cl)c2)o1	RORgamma inh 1.26µM, MCF10A rerep 13µM, VP16 counter 3.98µM (no result: ELG1 DNA repair)
C/C(CC(=O)Nc1cc(Cl)ccc1Cl)=N\NC(N)=S	RORgamma inh 5.62µM, VP16 counter 20µM
CCOC(=O)c1csc(NC(=O)c2cc3ccccc3o2)n1	RORgamma inh 3.16µM, VP16 counter inconclusive, ELG1 DNA repair inconclusive
Nc1c(C(=O)Nc2nc3ccccc3s2)sc2nc(-c3cccs3)ccc12	MCF10A rerep 4.11µM, SW480 rereplic inconclusive, ELG1 DNA repair inconclusive
COc1ccc(-c2c(C(C)=O)c(C)nc3sc4c(=N)n(N)cnc4c23)cc1	SW480 rereplic inconclusive, ELG1 DNA repair inconclusive
COc1cc(C(=O)N2CCN(c3ccccc3Cl)CC2)ccc1OCC(=O)N1CCOCC1	ELG1 DNA repair inconclusive (no result: RORgamma inh, VP16 counter)
Oc1ccc(Cl)cc1N=Cc1sc2ccccc2c1Cl	SW480 rereplic 20.6µM, ELG1 DNA repair inconclusive
O=C(CSC(=S)N1CCN(c2ccccc2)CC1)Nc1nc(-c2ccccc2)c(-c2ccccc2)o1	RORgamma inh 10µM
COC(=O)Cc1[nH]n(-c2nc3ccccc3s2)c(=O)c1C(C)=Nc1ccc(Cl)cc1	RORgamma inh 11µM, ELG1 DNA repair inconclusive
COc1ccc2c(c1)CC/C(=C/c1cc(OC)c(OC)c(OC)c1)C2=O	MCF10A rerep inconclusive, VP16 counter inconclusive, ELG1 DNA repair 18µM
O=C(Nc1ccnn1C1CCNCC1)c1ccc2c(c1)OCO2	MCF10A rerep inconclusive (no result: RORgamma inh, VP16 counter, ELG1 DNA repair)
CCOc1cc(C(N)=O)cc(OCC)c1OCC	none
COc1cc(OC)cc(-c2cc3nc(C)cc(N4CCN(C(=O)c5ccco5)CC4)n3n2)c1	RORgamma inh inconclusive, ELG1 DNA repair inconclusive (no result: MCF10A rerep, SW480 rereplic)
Cc1cc(C(=O)N2CCN(c3ccc([N+](=O)[O-])cc3)CC2)c(C)o1	MCF10A rerep 3.7µM, SW480 rereplic 4.1µM
Cc1ccc(Cl)cc1NC(=S)NCc1cccn1C	RORgamma inh 7.1µM, VP16 counter 7.9µM
OCCC1CN(CCCc2ccccc2)CCN1Cc1ccccc1 (centres undefined)	none
COCCC(=O)N1CCC(Oc2ccc(C(=O)N3C[C@H]4CC[C@H]3C4)cc2)CC1	none
O=C(Nc1cccc(Oc2ccc(C(=O)O)c(C(=O)O)c2)c1)c1ccc(-c2ccccc2)cc1	RORgamma inh inconclusive, VP16 counter inconclusive
O=C(NC(=S)NCCOCc1ccc(Cl)cc1)c1cccnc1	RORgamma inh 11µM, VP16 counter 18µM
O=C1C=CC(=O)C2=C1C1c3ccccc3C2c2ccccc21	RORgamma inh 10µM, VP16 counter inconclusive (no result: MCF10A rerep, SW480 rereplic, ELG1 DNA repair)
O=C(N/N=C/c1cc([N+](=O)[O-])ccc1O)C12CC3CC(CC(C3)C1)C2	RORgamma inh inconclusive, MCF10A rerep 7.3µM, VP16 counter 0.71µM, SW480 rereplic inconclusive, ELG1 DNA repair inconclusive
O=C(Nc1ccccc1Br)C1CC(=O)N(c2ccc3c4c(cccc24)CC3)C1 (centres undefined)	MCF10A rerep 21µM, SW480 rereplic inconclusive, ELG1 DNA repair inconclusive
O=C(NNC(=S)Nc1ccc(Br)cc1)c1cccnc1	RORgamma inh 10µM, VP16 counter inconclusive
COc1cc(C=O)ccc1OCc1c(C)noc1C	ELG1 DNA repair inconclusive
COc1ccc(NC(=O)/C(=C/c2cccnc2)NC(=O)c2cccs2)cc1	none
CC(C)C(=O)NC(c1ccco1)c1ccc2cccnc2c1O (centres undefined)	RORgamma inh 2.8µM, MCF10A rerep inconclusive, VP16 counter 5µM, SW480 rereplic 3.7µM, ELG1 DNA repair 2.9µM
CN(C)S(=O)(=O)c1ccc(Cl)c(C(=O)OCC(=O)c2ccco2)c1	none (no result: RORgamma inh, VP16 counter)
COc1ccc(NC(c2ccccc2)c2ccncc2)cc1 (centres undefined)	ELG1 DNA repair 25.9µM
CC(C)c1ccc(NC(=O)CCCN2C(=S)NC(C)(C)CC2C)cc1 (centres undefined)	MCF10A rerep inconclusive
COc1ccc(S(=O)(=O)N2CCCCCC2)cc1N(C)S(=O)(=O)c1ccccc1	MCF10A rerep 12µM, ELG1 DNA repair inconclusive
C[C@H](NC(=O)c1nc[nH]c1C(=O)N[C@@H](CCCCNC(=O)OC(C)(C)C)C(=O)OC(C)(C)C)c1ccccc1	RORgamma inh 5.6µM, VP16 counter 11µM, SW480 rereplic inconclusive, ELG1 DNA repair inconclusive
O=[N+]([O-])c1cc(CN2CCCC2)c2cccnc2c1O	RORgamma inh inconclusive, VP16 counter inconclusive
CCc1c(C#N)c(SCCC(=O)Nc2ccc(OC)cc2)nc2c1C(=O)CC(C)(C)C2	ELG1 DNA repair inconclusive
Cc1ccc(N2C(=O)c3ccc(C(=O)N4CCN(c5cccc(C)c5C)CC4)cc3C2=O)cc1	RORgamma inh inconclusive, VP16 counter 20µM, ELG1 DNA repair inconclusive
NC(=S)c1cc2ccc(O)cc2oc1=O	MCF10A rerep 20.6µM, SW480 rereplic 10.3µM
O=C(N/N=C/c1cccn1-c1cccc(C(=O)O)c1)Nc1ccccc1	RORgamma inh inconclusive, MCF10A rerep inconclusive, VP16 counter inconclusive
OC(c1nc2ccccc2[nH]1)C(O)c1nc2ccccc2[nH]1 (centres undefined)	none
Cc1cc(/C=N/Nc2ncnc(N)c2[N+](=O)[O-])c(C)n1-c1ccccc1	RORgamma inh 6.3µM, VP16 counter 6.3µM, ELG1 DNA repair inconclusive
O=C(/C=C\C=C/c1ccc2c(c1)OCO2)N1CCCCC1	none (no result: MCF10A rerep, SW480 rereplic, ELG1 DNA repair)
COc1cccc(CN2CC(C(=O)N(C)CC3CCOCC3)CCC2=O)c1 (centres undefined)	none
COc1ccc(-c2c3c(cc(C)[n+]2[O-])oc2ccc(OC)cc23)cc1	MCF10A rerep 16.4µM, ELG1 DNA repair inconclusive
CC1CC(C)CN(CC(=O)Nc2cc(S(=O)(=O)N3CCOCC3)ccc2N2CCCC2)C1 (centres undefined)	none (no result: RORgamma inh, VP16 counter)
